Source: PubChem BioAssay (National Center for Advancing Translational Sciences (NCATS))
SARS PLP yeast – blocks SARS-CoV papain-like protease in a yeast assay. S. cerevisiae expressing SARS-CoV PLpro, growth rescue. Potency, µM (highest dose often 32.9 µM), usual class: activators. 0.19% of 330,000 active. AID 485353; calls by dose curve; note: nearly all actives have a fitted effect of over 55% in size
Pf growth 96h – P. falciparum growth inhibition at 96 hours | Potency, µM (top dose mostly 28.7 µM), actives largely listed as inhibitors | P. falciparum luciferase reporter growth, 96 h | 6.9% of 320,000 active | AID 504834
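Cell-based qHTS: luciferase-tagged P. falciparum in erythrocytes (2% hematocrit, 0.05% parasitemia final) incubated with compounds for 96 hours, 37 C, 5% CO2; luciferase detection reagent then added and luminescence measured.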
NS1 function inh – blocks influenza NS1 protein function; Potency, µM (top dose mostly 46.1 µM); 0.4% of 270,000 active; AID 2326; calls by dose curve; note: actives are rising curves; nearly all actives have a fitted effect of over 50% in size
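Recovery from NS1-induced slow growth read by OD600 in budding yeast switched to galactose assay medium (pH 6.0, -URA) at 1:100 dilution. Compound 23 nl per well; the matching strain lacking NS1 serves as control.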
Pf growth 48h – P. falciparum growth inhibition at 48 hours (one generation) | Potency, µM (titrated, usually from 28.7 µM), actives largely listed as inhibitors | P. falciparum luciferase growth in erythrocytes, 48 h | 5.9% of 310,000 active | AID 504832
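Luminescence readout; reporter = integrated firefly luciferase in P. falciparum. RBC culture at 2% hematocrit, 0.1% parasitemia final, 37 C/5% CO2; decreased signal taken as growth inhibition.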
Numbers stand for hits; 0 = inactive; ? = inconclusive; - = no result given. Shown are actives, neighbours in structure and some others; about 10% of the full set was active somewhere. Unless noted, calls come from the whole dose curve; as a rule, active = well fitted inhibition curve with a large enough effect; inconclusive = small, poorly fitted or top-dose-only effect, or another doubt; inactive = no such curve, though single readings can be large or run the other way.

SMILES	SARS PLP yeast	Pf growth 96h	NS1 function inh	Pf growth 48h
O=c1c2ccccc2c(C=Nc2ccccc2O)c(O)n1-c1nccs1	0	?	0	13.1µM
COc1ccc(C(CNC(=O)c2c(C)nn(Cc3ccc(C)cc3)c2Cl)N2CCOCC2)cc1 (stereo not drawn)	0	?	-	10µM
CC(C)OC(=O)CSc1nnc(CNc2nc(-c3ccccc3)cs2)n1C	0	0	0	2.33µM
Cc1cc(Br)ccc1NC(=O)CN1C(=O)C2CC=CCC2C1=O (stereo not drawn)	0	?	-	?
COc1ccccc1N1CCN(C(c2ccccn2)c2nnnn2C2CCCCC2)CC1 (stereo not drawn)	0	-	0	9.3µM
CC(=O)C1=C(C)N(Cc2ccccc2)C(=O)N[C@@H]1c1cccc(C(F)(F)F)c1	0	?	0	?
CC1Sc2ccc(S(=O)(=O)CCC(=O)N3CCc4ccccc43)cc2NC1=O (stereo not drawn)	0	17µM	0	0
CCO[C@H]1OC(C(=O)N2CCN(Cc3ccccc3)CC2)=C[C@@H](c2ccccc2)[C@@H]1CCCO	0	?	0	?
O=[N+]([O-])c1ccc(Cl)c(NC2=NCCCCC2)c1	0	9.3µM	0	?
Cc1cc(C(=O)Nc2ccc(N3CCOCC3)cc2)c2ccccc2n1	0	13µM	0	9.3µM
CS(=O)(=O)Nc1ccc(C2=NN(C(=O)c3ccco3)C(c3ccc(F)cc3)C2)cc1 (stereo not drawn)	0	?	-	?
COc1ccc(-c2cc(C(=O)Nc3ccc(C)cc3)no2)cc1	-	0	0	0
CC(=O)N1CN(C2CC(C)(C)NC(C)(C)C2)Cc2c1sc1c2CCCC1	0	12µM	0	12µM
CC1=C(C(=O)OCC(C)C)C(c2cccc(F)c2)N2C(=O)C(C)SC2=N1 (stereo not drawn)	0	11.7µM	?	10.4µM
CCOc1cc(CNCCCN2CCOCC2)cc(Cl)c1OCC(=O)NC(C)(C)C	0	0	0	?
Cc1ccc(-c2nnc(NC(=O)c3ccc([N+](=O)[O-])o3)o2)c(C)c1	0	0	-	0
Cc1[nH]c2ccccc2c1C(=O)C(=O)NCc1ccco1	0	12µM	0	0
CCOc1cc(N2CCOCC2)c(OCC)cc1NC(=O)c1c(-c2ccccc2)noc1C	0	?	-	?
CC(C)CN(C(=O)COC(=O)Cc1cccc2ccccc12)c1c(N)n(Cc2ccccc2)c(=O)[nH]c1=O	0	?	-	?
COc1ccc2[nH]c3c(c2c1)CCN1C(=O)C(CC(=O)NC(C)(C)C)C[C@H](C(=O)N2CCCCC2)[C@@]31C (stereo partly drawn)	0	-	-	-
Cc1ccc2oc(=O)c3cc(C(=O)NCCCN4CCN(C)CC4)sc3c2c1	0	0	0	0
O=S(=O)(c1ccc(SCCOc2cccc(Br)c2)nc1)N1CCCC1	0	?	-	?
COc1ccc(S(=O)(=O)N(CC(=O)NCc2ccco2)c2ccc(C)cc2)cc1OC	0	0	0	0
COc1ccc(CCn2c(=N)c(S(=O)(=O)c3ccc(Cl)cc3)cc3c(=O)n4ccccc4nc32)cc1	0	2.62µM	0	4.65µM
CCOc1cc(CNc2ccc(CNc3ncn[nH]3)cc2)ccc1OCc1ccccc1	0	13.1µM	0	?
SMILES	SARS PLP yeast	Pf growth 96h	NS1 function inh	Pf growth 48h
COc1ccccc1NC(=O)Cn1cnc2c(nnn2-c2ccc(C)cc2)c1=O	0	0	0	0
CC1=NN(C(=O)c2csc(C(C)C)c2)C(O)(C(F)(F)F)C1 (stereo not drawn)	0	0	0	?
O=C(c1cccs1)N1CCC(c2nc3c(nnn3Cc3ccccc3Cl)c(=O)[nH]2)CC1	0	0	0	10µM
Cc1ccc(C23CC4CC(CC(CN)(C4)C2)C3)cc1	0	?	0	10.4µM
CC(NC(=O)CCOc1ccccc1)c1ccccc1 (stereo not drawn)	0	0	0	-
CCSC1=C(C#N)C(c2cccc(O)c2)CC(=O)N1 (stereo not drawn)	0	0	0	-
CCOC(=O)CCCCC(=O)c1[nH]c(=O)[nH]c1CSc1nnc2c3ccccc3n(C(C)C)c2n1	?	?	0	?
Cc1ccc(C2=NNC3(CCOC(C)(C)C3)S2)cc1 (stereo not drawn)	0	?	0	0
CC1Sc2ccc(S(=O)(=O)NCc3ccccc3)cc2NC1=O (stereo not drawn)	0	13.1µM	0	0
O=S(=O)(NCc1ccccc1)c1cccc(S(=O)(=O)N2CCOCC2)c1	0	0.0586µM	0	-
CC(=O)C(C)Oc1ccc2c3c(c(=O)oc2c1C)CCCC3 (stereo not drawn)	0	8.28µM	0	9.28µM
CC(NC(=O)C12CC3CC(C1)CC(n1cncn1)(C3)C2)C12CC3CC(CC(C3)C1)C2 (stereo not drawn)	0	12µM	0	12µM
O=C(c1ccc(CS(=O)(=O)c2ccc(Br)cc2)o1)N1CCCC1	0	7.38µM	0	-
Nc1nnc(SCC(=O)OCC(=O)NC23CC4CC(CC(C4)C2)C3)s1	0	0	-	13.1µM
